# According to PubChem BioAssay (Tox21):
# A number with no mark means an inactive call. Inconclusive results are not listed. Where a call stands in place of a potency, no number is given. Activity calls are given as the source filed them. The call rests on the fitted dose curve; in most records, active means well fitted curve in the direction sought with a large enough effect in the repeat runs; inconclusive means weak or mixed curves; inactive means no such curve, though single readings can be large; an effect the other way counts as inactive or inconclusive.
# Experiments:
# [1] = A CellTox Green Cytotoxicity Assay to monitor cytotoxicity in HEK293 cells - 0 hour (AID 1224869); further: nearly all actives have a fitted effect of over 50% in size
# Method in brief: (§1)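 Tox21 screen in HEK293: membrane-impermeant cyanine dye fluoresces on binding dead-cell DNA; compound pinned 5 h post-seeding, plates held at 37 C, signal read repeatedly through 40 h.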
# [2] = qHTS RealTime-Glo MT Cell Viability Assay in HepG2 cells - 40 hour (AID 1224870); further: nearly all actives have a fitted effect of over 50% in size
# Method in brief: (§2)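 HepG2 cells mixed with RealTime-Glo MT reagents (NanoLuc plus cell-permeant prosubstrate) were seeded at 600 cells/well, incubated 5 h at 37 C/5% CO2, then pinned with compounds in DMSO; nonlytic luminescence tracked viability during 40 h treatment.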
# [3] = A CellTox Green Cytotoxicity Assay to monitor cytotoxicity in HEK293 cells - 40 hour (AID 1224871); further: nearly all actives have a fitted effect of over 45% in size
# Method in brief: as §1
# [4] = qHTS RealTime-Glo MT Cell Viability Assay in HEK293 cells - 16 hour (AID 1224872); further: top concentration of the series differs between compounds; nearly all actives have a fitted effect of over 50% in size
# Method in brief: (§3)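 Assay medium contained NanoLuc luciferase plus cell-permeant prosubstrate, added with HEK293 cells at 600 cells/well. After 5 h at 37 C/5% CO2 compounds were added; plates stayed at 37 C for 40 h with serial luminescence reads.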
# [5] = qHTS RealTime-Glo MT Cell Viability Assay in HepG2 cells - 8 hour (AID 1224873); further: nearly all actives have a fitted effect of over 55% in size
# Method in brief: as §2
# [6] = qHTS RealTime-Glo MT Cell Viability Assay in HEK293 cells - 40 hour (AID 1224874); details: RealTime-Glo luminescence, hits give low values; further: nearly all actives have a fitted effect of over 50% in size
# Method in brief: (§4)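 HEK293 + NanoLuc + prosubstrate, 600 cells/well; 5 h, 37 C/5% CO2; compound 23 nL in DMSO by pintool; 37 C; luminescence read at 0, 8, 16, 24, 32 and 40 h time points.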
# [7] = A CellTox Green Cytotoxicity Assay to monitor cytotoxicity in HEK293 cells - 24 hour (AID 1224875); further: nearly all actives have a fitted effect of over 45% in size; further: potency means the concentration at half of the fitted maximal effect
# Method in brief: as §1
# [8] = A CellTox Green Cytotoxicity Assay to monitor cytotoxicity in HepG2 cells - 16 hour (AID 1224876); further: nearly all actives have a fitted effect of over 45% in size; further: potency means the concentration at half of the fitted maximal effect
# Method in brief: (§5)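 Measurements at 0, 8, 16, 24, 32 and 40 h of treatment captured CellTox Green fluorescence in HepG2 cells that had been co-plated with reagent and preincubated 5 h at 37 C/5% CO2.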
# [9] = qHTS RealTime-Glo MT Cell Viability Assay in HepG2 cells - 32 hour (AID 1224877); further: nearly all actives have a fitted effect of over 55% in size
# Method in brief: (§6)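 qHTS, HepG2, 600 cells/well, RealTime-Glo (NanoLuc + prosubstrate) added with cells; 5 h preincubation; DMSO compound addition; 37 C; luminescence at 0/8/16/24/32/40 h.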
# [10] = A CellTox Green Cytotoxicity Assay to monitor cytotoxicity in HepG2 cells - 24 hour (AID 1224878); further: nearly all actives have a fitted effect of over 45% in size; further: potency means the concentration at half of the fitted maximal effect
# Method in brief: as §5
# [11] = A CellTox Green Cytotoxicity Assay to monitor cytotoxicity in HepG2 cells - 40 hour (AID 1224879); further: nearly all actives have a fitted effect of over 40% in size; further: potency means the concentration at half of the fitted maximal effect
# Method in brief: as §5
# [12] = qHTS RealTime-Glo MT Cell Viability Assay in HEK293 cells - 0 hour (AID 1224880)
# Method in brief: as §4
# [13] = A CellTox Green Cytotoxicity Assay to monitor cytotoxicity in HEK293 cells - 32 hour (AID 1224881); further: nearly all actives have a fitted effect of over 40% in size; further: potency means the concentration at half of the fitted maximal effect
# Method in brief: as §1
# [14] = A CellTox Green Cytotoxicity Assay to monitor cytotoxicity in HepG2 cells - 0 hour (AID 1224882); further: nearly all actives have a fitted effect of over 35% in size; further: potency means the concentration at half of the fitted maximal effect
# Method in brief: as §5
# [15] = A CellTox Green Cytotoxicity Assay to monitor cytotoxicity in HepG2 cells - 32 hour (AID 1224883); further: nearly all actives have a fitted effect of over 50% in size; further: potency means the concentration at half of the fitted maximal effect
# Method in brief: as §5
# [16] = A CellTox Green Cytotoxicity Assay to monitor cytotoxicity in HEK293 cells - 8 hour (AID 1224884); further: nearly all actives have a fitted effect of over 35% in size; further: potency means the concentration at half of the fitted maximal effect
# Method in brief: as §1
# [17] = qHTS RealTime-Glo MT Cell Viability Assay in HepG2 cells - 16 hour (AID 1224885); further: nearly all actives have a fitted effect of over 50% in size
# Method in brief: as §6
# [18] = qHTS RealTime-Glo MT Cell Viability Assay in HEK293 cells - 24 hour (AID 1224886)
# Method in brief: as §3
# [19] = qHTS RealTime-Glo MT Cell Viability Assay in HEK293 cells - 32 hour (AID 1224868)
# Method in brief: as §3
# [20] = qHTS RealTime-Glo MT Cell Viability Assay in HEK293 cells - 8 hour (AID 1224887)
# Method in brief: as §4
SMILES,outcome [1],outcome [2],Potency [3],outcome [4],outcome [5],max response [6] [%],Potency [7],Potency [8],outcome [9],Potency [10],Potency [11],Potency [12],Potency [13],Potency [14],Potency [15],Potency [16],outcome [17],outcome [18],outcome [19],outcome [20]
CCC(C)c1nccnc1OC (stereo unspecified),inactive,inactive,inactive,inactive,inactive,1.32,inactive,inactive,inactive,inactive,inactive,inactive,inactive,inactive,inactive,inactive,inactive,inactive,–,–
O=C(c1ccccc1)c1cccc(O)c1,inactive,inactive,inactive,–,–,–,inactive,inactive,inactive,inactive,inactive,inactive,inactive,inactive,inactive,inactive,inactive,inactive,inactive,–
N[C@H]1C(O)O[C@H](CO)[C@@H](O)[C@@H]1O (stereo partly specified),inactive,inactive,inactive,–,inactive,-1.72,inactive,inactive,inactive,inactive,–,inactive,inactive,inactive,inactive,inactive,inactive,inactive,inactive,inactive
O=C1Nc2ccccc2C1=O,inactive,inactive,inactive,–,–,–,inactive,inactive,inactive,inactive,–,inactive,inactive,inactive,inactive,inactive,inactive,–,–,–
CCCC(=O)OC,inactive,inactive,inactive,inactive,inactive,–,inactive,–,inactive,inactive,inactive,inactive,inactive,inactive,inactive,inactive,inactive,inactive,–,inactive
CC(=O)c1ccc(O)c(C(N)=O)c1,inactive,inactive,inactive,inactive,inactive,2.03,inactive,–,inactive,inactive,inactive,inactive,inactive,inactive,inactive,inactive,inactive,inactive,–,inactive
CN1CCN(C(=O)C2CCCCC2)CC1,inactive,inactive,inactive,–,inactive,0.482,inactive,–,inactive,inactive,inactive,inactive,inactive,inactive,inactive,inactive,inactive,inactive,–,inactive
CCN(CC)CC(=O)Oc1ccc(NC(C)=O)cc1,inactive,inactive,inactive,–,inactive,–,inactive,inactive,inactive,inactive,inactive,inactive,inactive,inactive,inactive,inactive,inactive,–,–,–
C/C=C(\C)C=O,inactive,inactive,inactive,–,inactive,8.23,inactive,inactive,inactive,inactive,inactive,inactive,inactive,inactive,inactive,inactive,inactive,inactive,–,inactive
COC(=O)c1c(C)cc(O)c(C)c1O,inactive,inactive,inactive,–,inactive,–,inactive,inactive,inactive,inactive,inactive,inactive,inactive,inactive,inactive,inactive,inactive,–,–,inactive
COC(=O)N/N=C/c1c[n+]([O-])c2ccccc2[n+]1[O-],inactive,inactive,–,inactive,inactive,5.36,21.3 µM (active),23.9 µM (active),inactive,23.9 µM (active),23.9 µM (active),inactive,21.3 µM (active),23.9 µM (active),23.9 µM (active),23.9 µM (active),inactive,inactive,–,inactive
N#Cc1cc(NC(=O)C(=O)O)c(Cl)c(NC(=O)C(=O)O)c1,inactive,inactive,inactive,inactive,–,-0.333,inactive,inactive,inactive,inactive,inactive,inactive,inactive,inactive,inactive,inactive,inactive,inactive,–,inactive
CCOC(=O)[C@H](CCc1ccccc1)N[C@H]1CS[C@H](c2cccs2)CN(CC(=O)O)C1=O,inactive,inactive,inactive,inactive,inactive,0.833,inactive,inactive,inactive,inactive,inactive,inactive,inactive,inactive,inactive,inactive,inactive,inactive,–,inactive
CCCCC(CC)CCC(CC(C)C)OS(=O)(=O)O (stereo unspecified),inactive,inactive,inactive,inactive,inactive,–,inactive,–,inactive,inactive,inactive,inactive,inactive,inactive,inactive,inactive,inactive,inactive,–,inactive
O=S(=O)(O)c1cc(I)c(O)c2ncccc12,inactive,inactive,inactive,inactive,inactive,5.82,inactive,inactive,inactive,inactive,–,inactive,inactive,inactive,inactive,inactive,inactive,inactive,–,inactive
